Assay results reported in PubChem BioAssay AID1159580 (chemical genetic matrix, 2015).
The whole screen tested about 5,500 compounds, of which about 2,000 (36%) were called active. Not shown: some 18% with an inconclusive outcome. Cut-off read from the data, not from the text of the source: active = normalized growth mostly below about 0.91 (no sharp cut-off); inconclusive = no clear call, values can overlap the other calls; inactive = mostly above about 0.92. The list shows a part of the results.

Assay: chemical genetic growth profiling, strain panel (AID 1159580);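 note: tested at 20 µM; growth read once vehicle control cultures reached saturation at 30 °C; 1 = growth at the plate median or of vehicle wells; lower values mean less growth of the strain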
Conditions: S. cerevisiae deletion strains, growth OD
[1] = locus YDL101C, strain DUN1, active compounds read low
[2] = locus YHR030C, strain SLT2, active compounds read low
[3] = locus YAL013W, strain DEP1, active compounds read low
[4] = locus YBR229C, strain ROT2, active compounds read low
[5] = locus YDR150W, strain NUM1, active compounds read low
[6] = locus YEL061C, strain CIN8, active compounds read low
[7] = locus YGR078C, strain PAC10, active compounds read low
[8] = locus YHR087W, strain rtc3, active compounds read low
[9] = locus YJL187C, strain SWE1, active compounds read low
[10] = locus YJR043C, strain POL32, active compounds read low
[11] = locus YJR075W, strain HOC1, active compounds read low
[12] = locus YLR039C, strain RIC1, active compounds read low
[13] = locus YLR058C, strain SHM2 (second series), active compounds read low
[14] = locus YLR085C, strain ARP6, active compounds read low
[15] = locus YLR262C, strain YPT6, active compounds read low
[16] = locus YML094W, strain GIM5, active compounds read low
[17] = locus YMR219W, strain ESC1, active compounds read low
[18] = locus YMR263W, strain SAP30, active compounds read low
[19] = locus YNL153C, strain GIM3, active compounds read low
[20] = locus YNL298W, strain CLA4 (second series), active compounds read low
[21] = locus YNL322C, strain KRE1, active compounds read low
[22] = locus YNR030W, strain Alg12, active compounds read low
[23] = locus YOL006C, strain TOP1, active compounds read low
[24] = locus YPL055C, strain LGE1, active compounds read low
[25] = locus YPL241C, strain CIN2, active compounds read low
[26] = locus YPR135W, strain CTF4, active compounds read low

Measured: normalized growth

S=C(N/N=C\c1cccs1)NC1CC2CCC1C2 (stereo unspecified)
active: [2] 0.763 | locus YLR113W, strain HOG1, active compounds read low 0.788 | locus YPL256C, strain CLN2, active compounds read low 0.736
inactive: locus YAR019C, strain CDC15, active compounds read low 0.943 | locus YBL105C, strain PKC1, active compounds read low 0.94 | locus YBR135W, strain CKS1, active compounds read low 0.959 | locus YBR136W, strain MEC1, active compounds read low 0.95 | locus YBR160W, strain CDC28, active compounds read low 0.954 | locus YDL017W, strain CDC7, active compounds read low 0.941 | locus YDL028C, strain MPS1, active compounds read low 0.958 | [1] 0.952 | locus YDL108W, strain KIN28, active compounds read low 0.951 | locus YDL132W, strain cdc53, active compounds read low 0.96 | locus YDL214C, strain PRR2, active compounds read low 0.913 | locus YDR052C, strain DBF4, active compounds read low 0.945 | locus YDR054C, strain cdc34, active compounds read low 0.928 | locus YDR226W, strain ADK1, active compounds read low 0.937 | locus YDR477W, strain SNF1, active compounds read low 0.91 | locus YER123W, strain YCK3, active compounds read low 0.938 | locus YER133W, strain GLC7, active compounds read low 0.905 | locus YFL009W, strain cdc4, active compounds read low 0.934 | locus YFL029C, strain CAK1, active compounds read low 0.94 | locus YFR003C, strain YPI1, active compounds read low 0.951 | locus YFR019W, strain FAB1, active compounds read low 0.956 | locus YFR028C, strain CDC14, active compounds read low 0.944 | locus YGR040W, strain KSS1, active compounds read low 0.909 | locus YGR052W, strain FMP48, active compounds read low 0.921 | locus YGR092W, strain DBF2, active compounds read low 0.794 | locus YHR079C, strain IRE1, active compounds read low 0.75 | locus YHR082C, strain KSP1, active compounds read low 0.898 | locus YHR205W, strain SCH9, active compounds read low 0.732 | locus YIL147C, strain SLN1, active compounds read low 0.956 | locus YJL095W, strain BCK1, active compounds read low 0.89 | locus YJL128C, strain PBS2, active compounds read low 0.957 | locus YJL157C, strain FAR1, active compounds read low 0.885 | locus YJR016C, strain ILV3, active compounds read low 0.945 | locus YJR066W, strain TOR1 (second series), active compounds read low 0.87 | locus YJR066W, strain TOR1, active compounds read low 0.908 | locus YKL048C, strain ELM1, active compounds read low 0.934 | locus YKL067W, strain YNK1, active compounds read low 0.95 | locus YKL101W, strain HSL1, active compounds read low 0.949 | locus YKL193C, strain SDS22, active compounds read low 0.947 | locus YKL203C, strain TOR2, active compounds read low 0.978 | locus YLR133W, strain CKI1, active compounds read low 0.913 | locus YLR403W, strain SFP1, active compounds read low 0.787 | locus YML070W, strain DAK1, active compounds read low 0.927 | locus YMR001C, strain CDC5, active compounds read low 0.944 | locus YMR205C, strain PFK2 (second series), active compounds read low 0.946 | locus YMR277W, strain FCP1, active compounds read low 0.946 | locus YNL006W, strain LST8, active compounds read low 0.957 | locus YNL020C, strain ARK1, active compounds read low 0.918 | locus YNL161W, strain CBK1, active compounds read low 0.936 | locus YNL183C, strain NPR1, active compounds read low 0.967 | locus YNL207W, strain RIO2, active compounds read low 0.929 | locus YNL222W, strain SSU72, active compounds read low 0.936 | locus YNL307C, strain MCK1 (second series), active compounds read low 0.842 | locus YOL078W, strain AVO1, active compounds read low 0.939 | locus YOL136C, strain PFK27, active compounds read low 0.881 | locus YOR061W, strain CKA2, active compounds read low 0.948 | locus YOR119C, strain RIO1, active compounds read low 1.01 | locus YOR231W, strain MKK1, active compounds read low 0.935 | locus YOR329C, strain SCD5, active compounds read low 0.949 | locus YPL031C, strain PHO85, active compounds read low 0.879 | locus YPL153C, strain RAD53, active compounds read low 0.88 | locus YPL204W, strain HRR25, active compounds read low 0.842 | locus YPL209C, strain IPL1, active compounds read low 0.943 | locus YPR025C, strain CCL1, active compounds read low 0.959 | locus YPR106W, strain ISR1, active compounds read low 0.953 | locus YPR111W, strain DBF20, active compounds read low 0.953 | strain NNK1, active compounds read low 0.947 | strain TSCII, active compounds read low 0.932

COc1cc(/C=N\NC(=S)NC2CC3CCC2C3)cc(OC)c1OC (stereo unspecified)
active: [14] 0.653 | [23] 0.51
inactive: [3] 0.985 | [4] 1.01 | [1] 1 | [5] 0.998 | [6] 0.994 | [7] 1 | locus YGR229C, strain SMI1, active compounds read low 1 | [2] 0.816 | [8] 1.03 | [9] 0.996 | [10] 1.02 | [11] 1.05 | [12] 0.97 | [13] 1.02 | [15] 1.05 | [16] 0.913 | [17] 1.02 | [18] 0.975 | [19] 1.01 | [20] 0.889 | [21] 1.01 | [22] 0.92 | [24] 0.923 | [25] 0.898 | [26] 0.843

COc1cc(C=Nc2ccc(F)cc2)cc(OC)c1OC
inactive: [3] 0.995 | [4] 0.978 | [1] 1 | [5] 0.896 | [6] 0.986 | [7] 1 | [2] 1.02 | [8] 1.01 | [9] 0.998 | [10] 1.01 | [11] 0.954 | locus YKL190W, strain CNB1, active compounds read low 0.98 | [12] 0.983 | [13] 1.02 | [14] 0.965 | [15] 0.98 | [16] 0.988 | [17] 0.985 | [18] 1.01 | locus YMR307W, strain GAS1, active compounds read low 0.938 | [19] 1.01 | [20] 1 | [21] 0.979 | [22] 0.979 | [23] 1 | [24] 1.02 | [25] 0.997 | [26] 1.11
